# Vaccinia Venus: qHTS for Stage-Specific Inhibitors of Vaccinia Orthopoxvirus: Venus Reporter Primary qHTS; Vaccinia virus Venus reporter expression, fluorescence; Potency, µM (highest dose often 36.5 µM), without a hit: at the highest dose activity change, negative = inhibition, usual class: inhibitors; 330,000 compounds, 0.46% hits; calls by dose curve; tested in A549 cells; further: nearly all actives have a fitted effect of over 30% in size
# AMA1-RON2 inh: qHTS for Inhibitors of AMA1-RON; Towards Development of Antimalarial Drug Lead: Primary Screen. AlphaScreen AMA1-biotinylated RON2 peptide binding. Potency, µM (highest dose often 58.2 µM), without a hit: at the highest dose activity change, negative = inhibition, usual class: inhibitors. 360,000 compounds, 0.2% hits. AID 720542, 2013;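 further: 0% = vehicle wells and -100% = peptide control; nearly all actives have a fitted effect of over 45% in size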
#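 AMA1 (3D7) with his tag at 25 nM final met compounds first, then biotinylated RON2 peptide at 25 nM; detection used donor plus acceptor beads, 10 µg/mL apiece, read by AlphaScreen after 30 min at room temperature.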
# VACV mCherry inh: qHTS for Stage-Specific Inhibitors of Vaccinia Orthopoxvirus: mCherry Reporter Primary qHTS; 310,000 compounds, 0.63% hits; AID 720579, 2013; Potency, µM (series often up to 36.5 µM), inactives show at the top dose activity change, negative = inhibition, hits mostly inhibitors; Vaccinia virus mCherry reporter infection, fluorescence; calls by dose curve; tested in A549 cells; further: nearly all actives have a fitted effect of over 35% in size
# Pf growth 96h: Primary qHTS for delayed death inhibitors of the malarial parasite plastid, 96 hour incubation | P. falciparum luciferase reporter growth, 96 h | Potency, µM (doses to about 28.7 µM), inactives show top-dose activity change, negative = inhibition, hits mostly inhibitors | 320,000 compounds, 6.9% hits
#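 Readout is luminescence from an integrated firefly luciferase in P. falciparum. Red cells, 2% hematocrit and 0.05% parasitemia final, were cultured with compound through two parasite generations (96 hours) at 37 C, 5% CO2.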
# Pf growth 48h: Primary qHTS for delayed death inhibitors of the malarial parasite plastid, 48 hour incubation; AID 504832, 2011; 310,000 compounds, 5.9% hits; Potency, µM (series often up to 28.7 µM), for the others: at the top dose activity change, negative = inhibition, most hits filed as inhibitors; P. falciparum luciferase growth in erythrocytes, 48 h
#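 Parasite viability was followed by luminescence of a genomically integrated firefly luciferase. Cultures held 0.1% parasitemia at 2% hematocrit (final), incubated under 5% CO2 at 37 C.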
# Starred values were filed as active, the others as inactive; i = inactive; u = inconclusive; x = no result given; [ ] = another dose, or the depositor's remark. Shown are actives, neighbours in structure and some others; about 8.7% of the full set was active somewhere. Unless noted, the call rests on the fitted dose curve; in most records, active means well fitted curve in the direction sought with a large enough effect; inconclusive means small, poorly fitted or top-dose-only effect, or another doubt; inactive means no such curve, though single readings can be large; an effect the other way counts as inactive or inconclusive. Unless noted, on the % scale 0 is the no-effect control and ±100 the full control effect; potency means the concentration at half of the fitted maximal effect.
SMILES,Vaccinia Venus,AMA1-RON2 inh,VACV mCherry inh,Pf growth 96h,Pf growth 48h
CCOc1cc(C(=O)Nc2ccc(S(=O)(=O)Nc3cc(C)on3)cc2)cc(OCC)c1OCC,-12.2%,2.0%,-14.1%,10.4µM*,u
Cc1ccc(CN2CCN(Cc3ccccn3)CC2CCO)cc1 (stereo not given),-2.9%,8.7%,-3.0%,-3.8%,16.4%
FC(F)(F)c1cccc(Sc2nc(-c3ccccc3)nnc2C(F)(F)F)c1,-8.0%,10.9%,x,u,11.7µM*
CCCc1cc(=O)oc2cc(C)cc(OCC(=O)NCc3cccnc3)c12,4.9%[7.34 µM],-14.9%,-3.6%[7.34 µM],10.3%,u
O=C(NC1CCN(C(=O)N2c3ccccc3Sc3ccccc32)CC1)c1ccco1,-17.1%,9.9%,-12.9%,u,1.65µM*
CCCCn1c(-c2ccc(Cl)c(Cl)c2)nc2cc3[nH]c(=O)c(C(C)C)nc3cc21,-26.2%,30.3%,u,4.65µM*,u
C/C=C/C(=O)OCC(=O)Nc1cc(OC)c([N+](=O)[O-])cc1C,7.94µM*,-4.4%,5.62µM*,-1.2%,-0.9%
CC(=O)Nc1ccc(C)cc1-c1nc2ccccc2n(Cc2cccc(Br)c2)c1=O,-4.8%,x,-14.9%,x,x
Cc1cccc(CS(=O)(=O)Cc2ccc(C(=O)NCc3ccc(Cl)cc3)o2)c1,-10.8%,x,-11.6%,x,x
O=C(NCC1CCC2(CCN(Cc3c[nH]c4ccccc34)CC2)O1)C1CCOCC1 (stereo not given),-1.7%,x,1.9%,x,x
O=C1c2ccccc2C(=O)c2c1ccc(O)c2O,3.5%,0.0%,-15.4%,16.1%,-3.6%
CCOC(=O)c1ccc(N2C(=O)C(CC(=O)NC)N(CCc3ccc(OC)c(OC)c3)C2=S)cc1 (stereo not given),-12.3%,u,i,1.7%,13.1µM*
COC(=O)c1ccc2c(c1)NC(=O)C(N1CCOCC1)S2 (stereo not given),x,13.6%,x,80.1%,6.6%
COc1ccc(C2CCCN2C(=S)Nc2cccc(C)c2C)cc1OC (stereo not given),-6.0%,-27.5%,i,u,11.7µM*
COc1ccc([C@@H]2CC=C(C(=O)O)[C@H](c3ccc(F)cc3)N2S(=O)(=O)c2ccc(C)cc2)cc1OC,2.2%,-1.4%,i,10.4µM*,u
COc1cccc(CNC(=O)c2cnc(N3CCCCC3)c3ccccc23)c1,-7.8%,x,-13.3%,x,x
Cc1nc2cc(F)ccc2n1C1CCN(Cc2nnnn2CCc2ccccc2)CC1,-17.4%,-5.9%,-19.4%,u,9.28µM*
O=C(O)c1ccc(NC(=O)c2cc3c([nH]c2=O)CCCC3=O)cc1,-9.1%,x,33.3%,x,x
COc1cc(OC)c(OC)cc1CN1CCCC(C(=O)c2ccccc2SC)C1 (stereo not given),-3.1%,-19.3%,i,3.7µM*,-7.3%
Fc1cccc(NC(=S)NNc2c3ccccc3nc3ccccc23)c1,u,u,u,0.5%,2.08µM*
Cc1ccccc1NCc1ccc(O)c2ncccc12,u,-28.0%,u,-12.6%,u
COc1ccccc1C(=O)NCCCNc1ccc([N+](=O)[O-])cc1,-8.0%,18.6%,i,13.1µM*,0.8%
Cc1ccc(S(=O)(=O)N2[C@@H](c3ccccc3)C(C(=O)O)=CC[C@H]2c2ccc(Cl)c(Cl)c2)cc1,-19.2%,-2.4%,-21.2%,30.0%,u
O=C1C2C3C=CC(C3)C2C(=O)N1c1cccc(N2C(=O)C3C4C=CC(C4)C3C2=O)n1 (stereo not given),x,-5.1%,x,-8.5%,6.0%
C=CCS(=O)(=O)N1CCCC(N(C)CCc2ccc(OC)c(OC)c2)C1 (stereo not given),x,-0.3%,x,5.22µM*,u
SMILES,Vaccinia Venus,AMA1-RON2 inh,VACV mCherry inh,Pf growth 96h,Pf growth 48h
COC(=O)C1=CN(c2ccc(OC)cc2)C=C(C(=O)OC)C1c1ccc(C)c([N+](=O)[O-])c1,-19.3%,-19.2%,-2.2%,19.7%,13.1µM*
CC(C)C(=O)NC(=S)Nc1ccc(S(=O)(=O)NC2CCCCC2)cc1,x,-3.8%,x,16.5µM*,3.7%
Cc1ccc(C)c(OCCn2cc(/C=C(\C#N)C(=O)NCc3cccs3)c3ccccc32)c1,x,-15.7%,x,3.29µM*,4.65µM*
COC(=O)c1ccc(NC(=O)CN(c2cccc(C(F)(F)F)c2)S(C)(=O)=O)cc1,1.9%,x,-5.4%,x,x
CCCCc1n(CC(=O)c2ccc(Cl)cc2)c2ccccc2[n+]1C,-18.1%,-10.8%,-14.0%,u,1.17µM*
N=c1c(C(=O)NC2CCCCC2)cc2c(=O)n3ccccc3nc2n1CC1CCCO1 (stereo not given),-6.3%,3.6%,i,u,u
COc1cc(=O)n2c(c1C(=O)NC(C)c1ccco1)CCN(C(=O)c1[nH]c(C)cc1C)CC2 (stereo not given),-16.7%,x,i,x,x
C=C(C)CSc1nc2sc3c(c2c(=O)n1-c1ccc(OC)cc1)CCN(C)C3,x,12.8%,x,1.04µM*,1.85µM*
O=C(Nc1ccc(Br)c2ccccc12)c1ccc2ccccc2c1O,u,-8.7%,u,9.28µM*,11.7µM*
C(=C\c1ccc2ccccc2n1)/c1cccnc1,-28.4%,x,u,x,x
Cc1ccccc1CCNC(=O)C1CCC(=O)N(CCc2cccc(F)c2)C1 (stereo not given),x,-13.6%,x,2.4%,-17.8%
CN1CCc2c(sc3nc(NCCO)n(-c4cccc(Cl)c4)c(=O)c23)C1,x,-6.8%,x,4.65µM*,x
O=C(CSCc1ccc(F)cc1)Nc1ccc(F)cc1,-14.1%,1.1%,i,6.57µM*,0.8%
O=C(N/N=C\c1cc(Br)ccc1O)c1ccc(S(=O)(=O)N2CCCCC2)cc1,u,22.2%,5.01µM*,-10.5%,5.22µM*
COc1cc(-c2nc(-c3cccnc3)no2)cc(OC)c1OC,-7.8%,9.0%[11.6 µM],-17.7%,-16.8%,17.9%
CCOc1ccccc1NC(=O)C(C)N(c1ccccc1)S(C)(=O)=O (stereo not given),-8.2%,x,-8.7%,x,x
C/C(=N/NC(=O)c1ccc(-c2ccccc2)cc1)c1cccc(O)c1,-11.4%,71.8%,u,5.86µM*,5.2%
CC(Sc1nnc2c(n1)[nH]c1ccccc12)C(=O)NC1CCCCC1 (stereo not given),1.6%,6.2%,-9.4%,-11.8%,9.28µM*
O=C(CCc1ccccc1)NC(NC(=S)Nc1ccc(Br)cc1)C(Cl)(Cl)Cl (stereo not given),u,5.4%,-23.0%,x,u
Cc1ccc(NC(=O)c2cc3c(s2)CCCC3)cc1,-12.9%,-21.5%,4.2%,195.7%,206.8%
Cc1cc(C)cc(Nc2nc(-c3ccc(S(=O)(=O)N4CCCC4)cc3)cs2)c1,x,-11.2%,x,5.5%,u
COc1ccc(-c2nc3sc(CCNC(=O)c4ccccc4C)c(C)n3n2)cc1,-8.3%,x,-7.5%,x,x
O=C(Nc1ccc(Nc2ccncc2)cc1)c1ccc(Nc2ccnc3ccc([N+](=O)[O-])cc23)cc1[N+](=O)[O-],x,u,x,0.522µM*,1.47µM*
Cc1ccc(C)c(CNC(=O)C2CCN(c3nc4ccccc4nc3C(F)(F)F)CC2)c1,3.9%,x,19.2%,x,x

# Screening data (PubChem BioAssay)
